How the values were obtained:
[1] = target: Serine/threonine-protein kinase pim-2 (Homo sapiens) (UniProt Q9P1W9); settings: at 1 µM;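 note: each value is a mean of the inhibition measurements against the kinase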
[2] = target: Serine/threonine-protein kinase pim-3 (Homo sapiens) (UniProt Q86V86); settings: at 0.1 µM
[3] = target: Serine/threonine-protein kinase pim-3 (Homo sapiens) (UniProt Q86V86); settings: at 1 µM
[4] = target: T1, MAP kinase-activated protein kinase 5 (Homo sapiens) (UniProt Q8IW41); settings: at 0.1 µM
T1 sequence (whole entry): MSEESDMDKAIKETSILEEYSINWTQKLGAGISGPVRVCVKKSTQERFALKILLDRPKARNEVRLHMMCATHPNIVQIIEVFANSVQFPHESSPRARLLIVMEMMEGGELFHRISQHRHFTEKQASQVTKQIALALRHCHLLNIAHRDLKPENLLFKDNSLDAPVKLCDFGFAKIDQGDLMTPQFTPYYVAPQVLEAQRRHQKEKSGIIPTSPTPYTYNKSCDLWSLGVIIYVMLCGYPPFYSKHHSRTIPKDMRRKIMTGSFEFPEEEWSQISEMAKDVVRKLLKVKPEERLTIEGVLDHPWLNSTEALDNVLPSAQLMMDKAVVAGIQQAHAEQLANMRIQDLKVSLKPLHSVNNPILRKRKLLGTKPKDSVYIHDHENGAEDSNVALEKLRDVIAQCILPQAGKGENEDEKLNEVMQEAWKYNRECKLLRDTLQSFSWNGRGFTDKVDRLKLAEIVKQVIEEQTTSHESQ

[5] = target: T1, MAP kinase-activated protein kinase 5 (Homo sapiens); settings: at 1 µM
[6] = target: Serine/threonine-protein kinase SIK1 (Homo sapiens) (UniProt P57059); settings: at 0.1 µM
[7] = target: Serine/threonine-protein kinase SIK1 (Homo sapiens) (UniProt P57059); settings: at 1 µM
[8] = target: Serine/threonine-protein kinase SIK2 (Homo sapiens) (UniProt Q9H0K1); settings: at 0.1 µM
[9] = target: Serine/threonine-protein kinase SIK2 (Homo sapiens) (UniProt Q9H0K1); settings: at 1 µM
[10] = target: T2, Serine/threonine-protein kinase TBK1 (Homo sapiens) (UniProt Q9UHD2); settings: at 0.1 µM;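 note: values are the mean TBK1 inhibition, taken from the GSK PKIS screening data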
T2 sequence (whole entry): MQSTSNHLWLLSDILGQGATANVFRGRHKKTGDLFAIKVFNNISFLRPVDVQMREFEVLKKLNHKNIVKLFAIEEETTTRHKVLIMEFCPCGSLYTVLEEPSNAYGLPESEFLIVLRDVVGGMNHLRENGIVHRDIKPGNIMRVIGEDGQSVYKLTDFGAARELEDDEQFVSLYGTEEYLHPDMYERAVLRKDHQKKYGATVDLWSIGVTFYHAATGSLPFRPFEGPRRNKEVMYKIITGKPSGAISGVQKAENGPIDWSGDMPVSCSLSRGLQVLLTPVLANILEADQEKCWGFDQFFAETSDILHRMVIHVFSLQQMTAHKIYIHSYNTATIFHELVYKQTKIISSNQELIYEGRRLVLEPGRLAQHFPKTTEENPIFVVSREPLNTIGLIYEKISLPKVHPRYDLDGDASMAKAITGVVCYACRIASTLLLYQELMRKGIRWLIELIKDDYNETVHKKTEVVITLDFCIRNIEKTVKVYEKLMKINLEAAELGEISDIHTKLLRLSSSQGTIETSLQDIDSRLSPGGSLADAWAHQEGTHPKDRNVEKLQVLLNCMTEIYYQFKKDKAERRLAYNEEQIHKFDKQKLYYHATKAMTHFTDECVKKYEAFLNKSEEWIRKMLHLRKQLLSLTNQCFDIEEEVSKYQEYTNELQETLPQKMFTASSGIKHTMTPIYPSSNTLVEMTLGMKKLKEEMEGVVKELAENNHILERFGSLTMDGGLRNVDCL

Chain of Serine/threonine-protein kinase SIK1 (Homo sapiens) (P57059 whole entry): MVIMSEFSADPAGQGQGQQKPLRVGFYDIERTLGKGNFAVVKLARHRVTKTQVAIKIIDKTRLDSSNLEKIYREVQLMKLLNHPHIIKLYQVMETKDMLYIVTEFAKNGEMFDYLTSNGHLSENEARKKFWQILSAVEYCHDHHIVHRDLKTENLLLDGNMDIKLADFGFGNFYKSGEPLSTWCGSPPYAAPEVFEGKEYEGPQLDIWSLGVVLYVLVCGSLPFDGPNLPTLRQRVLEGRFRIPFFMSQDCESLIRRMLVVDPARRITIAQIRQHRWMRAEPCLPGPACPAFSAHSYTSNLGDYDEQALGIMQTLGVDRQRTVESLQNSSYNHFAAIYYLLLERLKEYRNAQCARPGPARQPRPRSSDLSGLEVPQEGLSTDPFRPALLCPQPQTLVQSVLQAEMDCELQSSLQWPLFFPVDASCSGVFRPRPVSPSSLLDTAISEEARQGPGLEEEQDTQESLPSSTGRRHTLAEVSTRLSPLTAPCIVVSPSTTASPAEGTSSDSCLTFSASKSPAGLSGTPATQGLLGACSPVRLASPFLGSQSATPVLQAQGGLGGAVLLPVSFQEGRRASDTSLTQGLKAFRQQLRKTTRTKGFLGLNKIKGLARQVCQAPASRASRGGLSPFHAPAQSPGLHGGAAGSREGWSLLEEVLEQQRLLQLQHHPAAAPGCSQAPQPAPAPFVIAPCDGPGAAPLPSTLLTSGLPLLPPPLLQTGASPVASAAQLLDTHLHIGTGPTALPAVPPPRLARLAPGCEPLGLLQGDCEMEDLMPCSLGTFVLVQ
Chain of Serine/threonine-protein kinase SIK2 (Homo sapiens) (Q9H0K1 whole entry, looked up): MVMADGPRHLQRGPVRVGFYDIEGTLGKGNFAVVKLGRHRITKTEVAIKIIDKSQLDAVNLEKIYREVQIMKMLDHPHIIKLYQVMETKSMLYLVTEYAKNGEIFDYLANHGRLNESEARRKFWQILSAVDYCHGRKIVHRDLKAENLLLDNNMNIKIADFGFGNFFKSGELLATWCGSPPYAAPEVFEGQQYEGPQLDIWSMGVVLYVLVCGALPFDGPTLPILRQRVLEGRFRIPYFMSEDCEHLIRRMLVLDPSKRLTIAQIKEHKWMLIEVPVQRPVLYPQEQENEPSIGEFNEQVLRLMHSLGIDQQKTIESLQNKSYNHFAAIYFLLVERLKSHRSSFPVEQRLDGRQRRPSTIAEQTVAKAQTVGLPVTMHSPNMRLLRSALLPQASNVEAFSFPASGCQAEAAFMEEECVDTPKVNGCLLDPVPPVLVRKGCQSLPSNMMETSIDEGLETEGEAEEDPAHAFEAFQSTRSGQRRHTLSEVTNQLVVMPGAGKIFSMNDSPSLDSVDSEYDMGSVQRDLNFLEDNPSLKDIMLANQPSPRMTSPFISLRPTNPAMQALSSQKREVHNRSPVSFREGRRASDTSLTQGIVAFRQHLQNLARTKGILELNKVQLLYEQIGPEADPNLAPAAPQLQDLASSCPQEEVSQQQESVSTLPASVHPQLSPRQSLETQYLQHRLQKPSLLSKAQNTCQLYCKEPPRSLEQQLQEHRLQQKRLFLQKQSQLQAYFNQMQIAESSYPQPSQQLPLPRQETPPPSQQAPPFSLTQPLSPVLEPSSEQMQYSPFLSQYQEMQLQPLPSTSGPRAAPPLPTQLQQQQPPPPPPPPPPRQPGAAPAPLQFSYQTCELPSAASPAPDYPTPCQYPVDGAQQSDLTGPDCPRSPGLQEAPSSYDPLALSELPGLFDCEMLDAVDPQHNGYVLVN
Chain of Serine/threonine-protein kinase pim-2 (Homo sapiens) (Q9P1W9 whole entry, looked up): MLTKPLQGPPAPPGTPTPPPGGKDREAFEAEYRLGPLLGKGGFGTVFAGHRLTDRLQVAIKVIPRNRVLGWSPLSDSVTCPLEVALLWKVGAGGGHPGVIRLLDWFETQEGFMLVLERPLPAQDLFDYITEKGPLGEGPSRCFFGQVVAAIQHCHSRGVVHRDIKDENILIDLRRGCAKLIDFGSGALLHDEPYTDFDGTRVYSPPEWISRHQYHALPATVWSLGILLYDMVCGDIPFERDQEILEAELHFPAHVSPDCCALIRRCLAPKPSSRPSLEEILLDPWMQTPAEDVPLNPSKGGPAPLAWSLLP

SMILES | inhibition [1] [%] | inhibition [2] [%] | inhibition [3] [%] | inhibition [4] [%] | inhibition [5] [%] | inhibition [6] [%] | inhibition [7] [%] | inhibition [8] [%] | inhibition [9] [%] | inhibition [10] [%]
Fc1ccc(-c2nn3ncccc3c2-c2ccnc(Nc3ccc4c(c3)OCCO4)n2)cc1 | -0.97 | -2.21 | -3.73 | 0.63 | 0.49 | 10.5 | 38.4 | 18.8 | 44.6 | 5.89
CCCN(CCS(C)(=O)=O)Cc1ccc(-c2ccc3ncnc(Nc4ccc(OCc5cccc(F)c5)c(Cl)c4)c3c2)o1 | 0.55 | 0.79 | 1.71 | 0.4 | 0.36 | 5.69 | 6.39 | 4.14 | 7.64 | 2.46
Cc1cccc(Nc2ncc(-c3ccccc3)o2)c1 | 0.42 | -0.05 | 1.97 | 1.69 | 0.97 | 3.47 | 12.8 | -1.34 | 9.41 | 2.6
CCn1c(-c2nonc2N)nc2ccccc21 | 1.82 | -0.8 | 10.7 | 0.58 | -0.74 | 7.25 | 7.65 | 9.3 | 1.28 | 3.25
CNC(=O)c1cc(-c2ccc(F)cc2)cc(-c2ccc(S(=O)(=O)N3CCCC3)cc2)c1N | 0.43 | -1.52 | -0.11 | 0.53 | 0.97 | 6.18 | 6.6 | 3.18 | 5.07 | 0.38
CCN1CCC(CC(=O)Nc2n[nH]c3nnc(-c4cccc(F)c4F)cc23)CC1 | 1.56 | 1.76 | 2.5 | 1.08 | 1.15 | 4.85 | 5.87 | -1.82 | 1.81 | 1.12
CCc1nn2ncccc2c1-c1ccnc(NC2CC2)n1 | 1.22 | 0.67 | 4.22 | 0.66 | 1.12 | 0.6 | 7.84 | 0.42 | 2.21 | 2.11
FC(F)(F)c1cccc(-c2nn3ncccc3c2-c2ccnc(Nc3ccc4c(c3)OCCO4)n2)c1 | 0.66 | -1.58 | -2.3 | 0.49 | -0.29 | 3.06 | 6.62 | 3.42 | 6.02 | 0.3
c1ccc(-c2nc3n(c2-c2ccc4c(c2)OCO4)CCC3)nc1 | 0.83 | 0.35 | 1.07 | 0.81 | 0.42 | 2.02 | 4.54 | 0.11 | 3.1 | 1
CCn1c(-c2nonc2N)nc2cnc(Oc3cccc(NC(=O)c4ccc(N(C)C)cc4)c3)cc21 | 1.39 | -0.12 | 1.67 | 0.33 | -1.26 | 1.57 | 2.47 | 4.79 | 4.74 | 0.53
Nc1nc(-c2cccc(Cl)c2)c(-c2ccc3ncccc3n2)s1 | 0.44 | 1.25 | 4.87 | 2.21 | 4.45 | 3.24 | 9.29 | 4.96 | 14.6 | 3.03
CCn1cc(-c2ccnc3[nH]ccc23)c(-c2cccc(NC(=O)Nc3ccc(OCc4ccccc4)cc3)c2)n1 | 0.13 | -0.81 | -1.13 | -0.44 | -0.98 | 1.1 | 3.35 | -4.91 | -0.71 | -0.45
CC(=O)NCc1cccc(C#Cc2cncnc2Nc2ccc(OCc3cccc(F)c3)c(Cl)c2)c1 | 0.6 | -0.57 | -1.13 | 0 | 0.14 | 1.32 | 2.96 | -1.4 | 5.8 | -0.27
CCOc1ccc2c(-c3ccnc(Nc4cccc(C(F)(F)F)c4)n3)cnn2n1 | -0.33 | -1.1 | -1.96 | 0.3 | -0.41 | 2.46 | 3.82 | 2.86 | 3.43 | 2.13
N#Cc1c(NC(=O)CN2CCOCC2)sc2c1CCCC2 | 1.1 | 0.45 | 1.12 | 1.41 | 2.49 | 0.17 | 6.91 | 5.2 | 8.69 | 1.76
c1ccc(COc2ccc(Nc3ncnc4ccc(-c5ccco5)cc34)cc2)cc1 | 1.2 | -0.14 | 0.8 | 0.38 | 0.36 | 1.4 | 7.46 | -3.82 | 1.35 | -0.27
CC(C)(CO)CNC(=O)c1ccc2c(c1)/C(=N/Nc1ccc(S(N)(=O)=O)cc1)C(=O)N2 | 4.28 | 1.57 | 14.2 | -0.02 | -0.16 | 3.06 | 27.7 | -1.9 | 36 | 21.7

SMILES | inhibition [1] [%] | inhibition [2] [%] | inhibition [3] [%] | inhibition [4] [%] | inhibition [5] [%] | inhibition [6] [%] | inhibition [7] [%] | inhibition [8] [%] | inhibition [9] [%] | inhibition [10] [%]
CCn1c(-c2nonc2N)nc2c(C#CC(C)(C)O)ncc(OC3CCNCC3)c21 | 11.7 | 2.64 | 23.8 | 0.79 | 1.22 | 3.53 | 10.6 | 3.69 | 14.8 | 12.2
O=C(Nc1n[nH]c2cc(-c3ccc(F)cc3)ccc12)C1CC1 | 1.49 | 0.08 | 0.99 | 1.06 | 5.12 | 4.89 | 6.8 | 5.76 | 7.9 | 2.6
CC1=C(C(=O)Nc2cc(Cl)c3[nH]ncc3c2)C(c2ccc(C(F)(F)F)cc2)CC(=O)N1 (stereo not given) | -0.24 | -0.23 | -0.25 | 1.37 | 2.73 | 4.89 | 8.58 | 4.56 | 11.8 | 2.77
[O-][S+]1CCN(Cc2ccc(-c3ccc4ncnc(Nc5ccc(OCc6cccc(F)c6)c(Cl)c5)c4c3)o2)CC1 | 0.11 | 0.21 | 1.34 | 2 | 2.05 | 5.68 | 12.1 | 8.92 | 10.4 | 5.39
O=S(=O)(CCNCc1ccc(-c2ccc3ncnc(Nc4ccc(OCc5cccc(F)c5)c(Cl)c4)c3c2)o1)c1ccccc1 | 0.58 | -0.16 | 1.33 | 2.07 | 2.09 | 3.17 | 9.64 | 2.1 | 6.58 | 4.82
Clc1ccc(-c2nn3ncccc3c2-c2ccnc(Nc3ccccc3)n2)cc1 | 0.51 | 3.12 | 0.33 | 0.57 | -0.73 | 3.67 | 13.6 | -1.6 | 13.9 | 1.29
CNC(=O)c1cccc(C#Cc2cncnc2Nc2ccc(OCc3cccc(F)c3)c(Cl)c2)c1 | -1.75 | 0.69 | 2.29 | 0.27 | 1.49 | 2.11 | 3.26 | -1.57 | -1.75 | -0.71
CNC(=O)c1cncc(/C=C/c2ccccc2Cl)c1 | 0.04 | 3.4 | 5.1 | 0.27 | 1.73 | 2.02 | 25.6 | 2.24 | 8.3 | 0.45
COc1ccc(-c2nn3ncccc3c2-c2ccnc(Nc3ccc4c(c3)OCCO4)n2)cc1 | 1.11 | 0.26 | 2.15 | 0.05 | -0.76 | 1.35 | 12.5 | -0.55 | 6.1 | -0.73
COc1ccc(-c2cc(-c3c[nH]nc3-c3ccccn3)ccn2)cc1 | 1.29 | 0.79 | 1.9 | 2.14 | 4.32 | 11.2 | 7.23 | 3.82 | 11.3 | 4.48
COC(=O)Nc1nc2ccc(S(=O)(=O)c3ccc(NC(=O)Nc4cc(C(F)(F)F)ccc4F)cc3)cc2[nH]1 | 0.73 | -0.65 | -1.2 | 0.38 | -0.4 | 2.55 | 3.12 | 0.97 | 0.1 | 2.66
COc1cc(Nc2nccc(Nc3ccc4c(C)n[nH]c4c3)n2)cc(OC)c1OC | 1.57 | 2.01 | -0.7 | -0.04 | -1.77 | 8.95 | 51.2 | 4.45 | 28 | 4.57
COc1cc(N2CCN(C(C)C)CC2)ccc1Nc1nc(Nc2ccc(F)cc2C(N)=O)c2cc[nH]c2n1 | 1.98 | 1.69 | 19.9 | 1.95 | 16 | 7.46 | 14.3 | 3.18 | 8.56 | 3.02
Fc1ccc(-c2cc(-c3c[nH]nc3-c3ccccn3)ccn2)cc1 | -1.45 | -0.42 | 1.85 | 2.19 | 4.27 | 3.49 | 8.52 | 7.67 | 8 | 0.43
CCn1c(-c2nonc2N)nc2c(C#CC(C)(C)O)nc(OC[C@H](N)c3ccccc3)cc21 | 3.44 | 0.83 | 4.27 | 0.68 | 1.6 | 3.53 | 7.29 | 1.31 | -1.51 | 3.75
N#Cc1c(NC(=O)c2ccc(F)cc2)sc2c1CCCC2 | -0.05 | 0.71 | 1.6 | 0.52 | -0.3 | 1.57 | 3.96 | -1.57 | 8.23 | 0.78
CCN(CC)S(=O)(=O)c1ccc(OC)c(Nc2ncc(-c3ccccc3)o2)c1 | 0.18 | 2.06 | 3.12 | 0.51 | 0.24 | 1.24 | 6.72 | 3.3 | 2.83 | 1.32
